This is one part of the list. How many sequences the whole screen found active is unknown.
Target: furin, P09958
Assay: furin cleavage Z-score vs untreated control; higher = more cleavage, active = 3.5 or more, inactive = 1 or less, 8 variable residues between constant flanks
Description: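 Multiplexed peptide-cDNA fusion cleavage assay. 8-mer variable peptides flanked by constant Cys-Ala (N-term) and Ala-Gly-Asn-Ala-Ser-Ala-Ser-Ala (C-term) and conjugated to a cDNA oligonucleotide were bead-immobilised via the N-terminus. They were treated with purified furin at a 1:10 enzyme:substrate ratio in 50 mM HEPES pH 7.5, 1 mM CaCl2, 100 mM NaCl for 7.5, 15 or 30 min. Released cDNA was counted by next-generation sequencing, and log counts versus no-furin controls were lowess-adjusted and converted to robust Z-scores.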

furin, P09958, sequence (P09958 whole entry): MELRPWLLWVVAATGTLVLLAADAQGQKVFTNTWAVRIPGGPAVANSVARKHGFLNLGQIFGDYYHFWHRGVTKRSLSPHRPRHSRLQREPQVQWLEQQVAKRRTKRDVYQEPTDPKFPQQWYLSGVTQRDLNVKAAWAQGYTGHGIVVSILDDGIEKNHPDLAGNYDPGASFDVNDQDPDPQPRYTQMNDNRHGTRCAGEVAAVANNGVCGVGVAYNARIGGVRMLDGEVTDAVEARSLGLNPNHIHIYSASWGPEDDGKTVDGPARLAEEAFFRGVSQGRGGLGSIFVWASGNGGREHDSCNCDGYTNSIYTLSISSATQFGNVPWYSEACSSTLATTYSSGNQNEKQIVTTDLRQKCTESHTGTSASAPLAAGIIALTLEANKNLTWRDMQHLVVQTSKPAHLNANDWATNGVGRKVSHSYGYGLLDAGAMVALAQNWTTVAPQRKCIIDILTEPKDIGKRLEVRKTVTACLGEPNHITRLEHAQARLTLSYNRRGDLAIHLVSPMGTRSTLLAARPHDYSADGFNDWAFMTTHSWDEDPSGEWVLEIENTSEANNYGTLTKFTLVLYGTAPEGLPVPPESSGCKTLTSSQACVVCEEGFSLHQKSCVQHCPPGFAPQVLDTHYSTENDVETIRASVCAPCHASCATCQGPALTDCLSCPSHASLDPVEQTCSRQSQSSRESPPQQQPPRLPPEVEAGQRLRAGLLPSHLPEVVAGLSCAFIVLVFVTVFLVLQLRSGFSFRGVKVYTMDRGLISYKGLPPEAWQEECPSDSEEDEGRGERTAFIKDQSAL

B1: HC1835 (peptide)
chain: CAHTPCSGSWAGNASASA
- furin cleavage Z-score (7.5 min): -0.934 (inactive)
- furin cleavage Z-score (15 min): -0.656 (inactive)
- furin cleavage Z-score (30 min): -1.49 (inactive)

B2: HC959 (peptide)
chain: CAAQAPPPSWAGNASASA
- furin cleavage Z-score (7.5 min): -0.328 (inactive)
- furin cleavage Z-score (15 min): 0.141 (inactive)
- furin cleavage Z-score (30 min): -1.2 (inactive)

B3: FS-253 (peptide)
chain: CAINKRVKRDAGNASASA
- furin cleavage Z-score (7.5 min): 7.21 (active)
- furin cleavage Z-score (15 min): 5.79 (active)
- furin cleavage Z-score (30 min): 4.98 (active)

B4: FS-331 (peptide)
chain: CAGQSWVKRDAGNASASA
- furin cleavage Z-score (7.5 min): 1.45
- furin cleavage Z-score (15 min): 0.512 (inactive)
- furin cleavage Z-score (30 min): 1.11

B5: FS-642 (peptide)
chain: CAANHVVKRDAGNASASA
- furin cleavage Z-score (7.5 min): 8.87 (active)
- furin cleavage Z-score (15 min): 11.8 (active)
- furin cleavage Z-score (30 min): 8.5 (active)

B6: HC1429 (peptide)
chain: CATHINSVWKAGNASASA
- furin cleavage Z-score (7.5 min): -0.832 (inactive)
- furin cleavage Z-score (15 min): -2.14 (inactive)
- furin cleavage Z-score (30 min): -0.179 (inactive)

B7: HC2199 (peptide)
chain: CAEVPTSTWVAGNASASA
- furin cleavage Z-score (7.5 min): 0.334 (inactive)
- furin cleavage Z-score (15 min): -2.59 (inactive)
- furin cleavage Z-score (30 min): -0.0938 (inactive)

B8: HC1862 (peptide)
chain: CATQPCSGSWAGNASASA
- furin cleavage Z-score (7.5 min): 0.195 (inactive)
- furin cleavage Z-score (15 min): -1.61 (inactive)
- furin cleavage Z-score (30 min): 0.946 (inactive)

B9: HC2365 (peptide)
chain: CAEVPCHLPSAGNASASA
- furin cleavage Z-score (7.5 min): 0.888 (inactive)
- furin cleavage Z-score (15 min): 0.887 (inactive)
- furin cleavage Z-score (30 min): 2.28

B10: FS-3180 (peptide)
chain: CAPVLRGQAGAGNASASA
- furin cleavage Z-score (7.5 min): -0.625 (inactive)
- furin cleavage Z-score (15 min): 0.202 (inactive)
- furin cleavage Z-score (30 min): -0.205 (inactive)

B11: FS-2862 (peptide)
chain: CAGQKRSRSRAGNASASA
- furin cleavage Z-score (7.5 min): 0.426 (inactive)
- furin cleavage Z-score (15 min): -2.34 (inactive)
- furin cleavage Z-score (30 min): 0.754 (inactive)

B12: HC399 (peptide)
chain: CAGSGPDQRPAGNASASA
- furin cleavage Z-score (7.5 min): -0.948 (inactive)
- furin cleavage Z-score (15 min): 0.971 (inactive)
- furin cleavage Z-score (30 min): -0.827 (inactive)

B13: FS-1128 (peptide)
chain: CAGSMRANRIAGNASASA
- furin cleavage Z-score (7.5 min): -0.706 (inactive)
- furin cleavage Z-score (15 min): 0.0659 (inactive)
- furin cleavage Z-score (30 min): 0.059 (inactive)

B14: HC647 (peptide)
chain: CAPVVFSQMEAGNASASA
- furin cleavage Z-score (7.5 min): 1.38
- furin cleavage Z-score (15 min): 1.32
- furin cleavage Z-score (30 min): 0.561 (inactive)

B15: FS-1207 (peptide)
chain: CAGSKRSRREAGNASASA
- furin cleavage Z-score (7.5 min): 11.5 (active)
- furin cleavage Z-score (15 min): 11.8 (active)
- furin cleavage Z-score (30 min): 7.54 (active)

B16: FS-476 (peptide)
chain: CAPQSRGRREAGNASASA
- furin cleavage Z-score (7.5 min): 13.1 (active)
- furin cleavage Z-score (15 min): 13.2 (active)
- furin cleavage Z-score (30 min): 8.24 (active)

B17: FS-368 (peptide)
chain: CAPESRKRREAGNASASA
- furin cleavage Z-score (7.5 min): 13.9 (active)
- furin cleavage Z-score (15 min): 14.4 (active)
- furin cleavage Z-score (30 min): 11.3 (active)

B18: FS-435 (peptide)
chain: CAGSNRKVREAGNASASA
- furin cleavage Z-score (7.5 min): 10.8 (active)
- furin cleavage Z-score (15 min): 11.2 (active)
- furin cleavage Z-score (30 min): 7.92 (active)

B19: HC273 (peptide)
chain: CAGCVPCVREAGNASASA
- furin cleavage Z-score (7.5 min): 0.467 (inactive)
- furin cleavage Z-score (15 min): 0.158 (inactive)
- furin cleavage Z-score (30 min): 1.81

B20: FS-426 (peptide)
chain: CAGFLRKRREAGNASASA
- furin cleavage Z-score (7.5 min): 11.1 (active)
- furin cleavage Z-score (15 min): 11.2 (active)
- furin cleavage Z-score (30 min): 8.58 (active)

B21: FS-2117 (peptide)
chain: CAYPKRSAGEAGNASASA
- furin cleavage Z-score (7.5 min): -0.54 (inactive)
- furin cleavage Z-score (15 min): -0.564 (inactive)
- furin cleavage Z-score (30 min): 0.202 (inactive)

B22: FS-465 (peptide)
chain: CANCLRQRRGAGNASASA
- furin cleavage Z-score (7.5 min): -0.759 (inactive)
- furin cleavage Z-score (15 min): -0.337 (inactive)
- furin cleavage Z-score (30 min): -0.511 (inactive)

B23: FS-896 (peptide)
chain: CAWQRRQRRGAGNASASA
- furin cleavage Z-score (7.5 min): 6 (active)
- furin cleavage Z-score (15 min): 6.49 (active)
- furin cleavage Z-score (30 min): 5.96 (active)

B24: FS-1136 (peptide)
chain: CALNNRQIRGAGNASASA
- furin cleavage Z-score (7.5 min): 3.62 (active)
- furin cleavage Z-score (15 min): 5.07 (active)
- furin cleavage Z-score (30 min): 5.04 (active)

B25: FS-1022 (peptide)
chain: CAKWLRFIRGAGNASASA
- furin cleavage Z-score (7.5 min): 2.09
- furin cleavage Z-score (15 min): 0.354 (inactive)
- furin cleavage Z-score (30 min): 3.09

B26: FS-981 (peptide)
chain: CADGNRQVRGAGNASASA
- furin cleavage Z-score (7.5 min): 0.00638 (inactive)
- furin cleavage Z-score (15 min): -1.04 (inactive)
- furin cleavage Z-score (30 min): 0.17 (inactive)

B27: FS-1094 (peptide)
chain: CATKNRQRRGAGNASASA
- furin cleavage Z-score (7.5 min): 6.87 (active)
- furin cleavage Z-score (15 min): 7.34 (active)
- furin cleavage Z-score (30 min): 5.71 (active)

B28: FS-1050 (peptide)
chain: CAPPRRQRRGAGNASASA
- furin cleavage Z-score (7.5 min): 0.924 (inactive)
- furin cleavage Z-score (15 min): 0.828 (inactive)
- furin cleavage Z-score (30 min): 1.23

From the supplement of paper PMC3545927
